According to PubChem BioAssay (EPA / NIEHS):
Activity calls are given as the source filed them. Rule for the calls: active = hit-call score of the fitted dose curve at least 0.9, where 1 is the maximum; inactive = score below 0.9.

Molecular target: Transcription factor E2F1 (Homo sapiens) (UniProt Q01094)
Assay: ATG_E2F_CIS: Attagene CIS-FACTORIAL HepG2 Assay for human E2F Transcription Factor 1 (AID 2282935)
Conditions: HepG2 Attagene cis-reporter, E2F reporter RNA transcripts; actives raise or lower the signal
Protocol: ATG_CIS is a cell-based, multiplexed-readout assay that uses HepG2, a human liver cell line, with measurements taken at 24 hours after chemical dosing in a 24-well plate.ATG_E2F_CIS is one of 52 assay component(s) measured or calculated from the ATG_CIS assay. It is designed to make measurements of mRNA induction, a form of inducible reporter, as detected with fluorescence intensity signals by Reverse transcription polymerase chain reaction (RT-PCR) and Capillary electrophoresis technology.Data from the assay component ATG_E2F_CIS was analyzed into 1 assay endpoint. This assay endpoint, ATG_E2F_CIS, was analyzed with bidirectional fitting relative to DMSO as the negative control and baseline of activity. Using a type of inducible reporter, measures of mRNA for gain or loss-of-signal activity can be used to understand the reporter gene at the transcription factor-level as they relate to the gene E2F1. Furthermore, this assay endpoint can be referred to as a primary readout, because this assay has produced multiple assay endpoints where this one serves a reporter gene function. To generalize the intended target to other relatable targets, this assay endpoint is annotated to the dna binding intended target family, where the subfamily is E2F transcription factor.
Human liver HepG2 cells are transiently transfected with multiple reporter transcription units (MRTUs) in 6-well plates using FuGene 6 reagent (Roche; 3 ml FuGene/1 mg DNA). The MRTU constructs are regulated by a cis-regulating element (promoter). […] A major difference between the CIS and TRANS system is that in CIS activities of endogenous TFs are measured, whereas the TRANS assay evaluates changes in activities of exogenous, chimeric NR-Gal4 proteins. […] At the end of 24 hour incubation, total RNA was isolated using TriZol reagent (Invitrogen). The isolated RNA is then reverse-transcribed using oligo(dT) primer and Mo-MLV reverse transcriptase (Invitrogen) with DNAse I (Ambion) treatment for 30 min. The one-tenth of the produced cDNA was amplified by PCR using Taq DNA polymerase (Invitrogen) and two reporter sequence-specific primers. The PCR products were fluorescently labeled by primer extension with 6-arboxyfluorescein (6-FAM) 5'-labeled reporter sequence-specific primer (2 min at 95 C, 20 s at 68 C and 10 min at 72 C) and these products were digested with 5U of HpaI (New England Biolabs) for 2h at 37 C. The fragments were purified using Qiaquick PCR columns (Qiagen), analyzed on an ABI 3130xL genetic analyzer (Applied Biosystems) with peak positions identified by using a set of X-rhodamine (ROX)-labeled MapMarker1000 molecular weight standards (BioVentures). The raw capillary electrophoresis data was processed using Attagraph software (Attagene).

Transcription factor E2F1 (Homo sapiens), sequence (Q01094 whole entry, looked up): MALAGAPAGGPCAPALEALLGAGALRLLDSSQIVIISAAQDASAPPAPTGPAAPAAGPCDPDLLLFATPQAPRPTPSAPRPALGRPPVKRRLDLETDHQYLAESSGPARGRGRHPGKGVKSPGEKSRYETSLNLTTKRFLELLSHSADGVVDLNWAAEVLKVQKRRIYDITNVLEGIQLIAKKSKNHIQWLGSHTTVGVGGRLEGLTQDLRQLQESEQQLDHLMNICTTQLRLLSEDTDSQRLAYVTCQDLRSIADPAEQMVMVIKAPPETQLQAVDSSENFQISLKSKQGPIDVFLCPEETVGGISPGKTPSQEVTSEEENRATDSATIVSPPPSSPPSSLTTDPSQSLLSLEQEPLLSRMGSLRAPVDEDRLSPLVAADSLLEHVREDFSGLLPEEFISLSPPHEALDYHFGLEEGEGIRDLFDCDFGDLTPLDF

Row | Compound | outcome | AC50
1 | COC(=O)OC | inactive | 
2 | C=CC(=O)OCC(O)COc1ccccc1 (stereo not given) | inactive | 
3 | O=C(O)CCCCCCCCCCC(=O)O | inactive | 
4 | CC(C)(COC(=O)c1ccccc1)COC(=O)c1ccccc1 | inactive | 
5 | CC1(C)[C@H]2CC[C@]1(C)[C@H](O)C2 | inactive | 
6 | C=O | inactive | 
7 | CNC(=O)Oc1ccc2c(c1)[C@]1(C)CCN(C)[C@@H]1N2C | inactive | 
8 | CC1CCC2CC1C2(C)C (stereo not given) | inactive | 
9 | CCCCC(CC)COCCC#N (stereo not given) | inactive | 
10 | CCCc1c(OCCCOc2ccc(OCC(=O)O)cc2)ccc(C(C)=O)c1O | inactive | 
11 | O=C(COc1ccc(Cl)cc1)N1CCN(Cc2ccc3c(c2)OCO3)CC1 | inactive | 
12 | Nc1ccc(S(N)(=O)=O)cc1 | inactive | 
13 | COC(=O)c1ccc(C)cc1 | inactive | 
14 | O=C(O)CCCCCCCC(=O)O | inactive | 
15 | C=C(C)C(=O)NCCCN(C)C | inactive | 
16 | Nc1cc(Cl)c(O)c(Cl)c1 | inactive | 
17 | Cc1ncc([N+](=O)[O-])n1C | inactive | 
18 | O=C(O)c1ccc([N+](=O)[O-])cc1 | inactive | 
19 | CCCCC(CC)COC(=O)/C=C\C(=O)OCC(CC)CCCC (stereo not given) |  | 100 µM (active)
20 | CCCOCC(C)O (stereo not given) | inactive | 

Row | Compound | outcome | AC50
21 | CC(C)(C)NC(N)=O | inactive | 
22 | Nc1cc([N+](=O)[O-])ccc1O | inactive | 
23 | Sc1nc(S)nc(S)n1 | inactive | 
24 | O=Cc1ccc(Cl)c([N+](=O)[O-])c1 | inactive | 
25 | O=Nc1ccc(Nc2ccccc2)cc1 | inactive | 
26 | CC(=O)Nc1ccccc1O | inactive | 
27 | CC(CCO)CCc1ccccc1 (stereo not given) | inactive | 
28 | CC1CCC(C(C)CS)CC1S (stereo not given) |  | 55.1 µM (active)
29 | NNc1nc(-c2ccc(N)cc2)cs1 | inactive | 
30 | O=C1OC2(c3cc(Br)c(O)c(Br)c3Oc3c2cc(Br)c(O)c3Br)c2c(Cl)c(Cl)c(Cl)c(Cl)c21 | inactive | 
31 | CCCCCCCCCCCCCCCC(=O)O | inactive | 
32 | CC(C)=CCO | inactive | 
33 | CCOc1ccccc1OCC | inactive | 
34 | CC(=O)[O][Al][O]C(C)=O | inactive | 
35 | CC(=O)OCC=Cc1ccccc1 | inactive | 
36 | Clc1nc(C(Cl)(Cl)Cl)c(Cl)c(Cl)c1Cl |  | 22.6 µM (active)
37 | CNCCCC12CCC(c3ccccc31)c1ccccc12 | inactive | 
38 | CN(CCOc1ccc(CC2SC(=O)NC2=O)cc1)c1ccccn1 (stereo not given) | inactive | 
39 | CCCCCCCCCCCCN(CCCCCCCCCCCC)CCCCCCCCCCCC | inactive | 
40 | Cc1ccc(S)cc1 | inactive | 
